Source: PubChem BioAssay (National Center for Advancing Translational Sciences (NCATS))
An excerpt weighted towards active compounds, which were near 7.6% of everything screened.
SW480 rerep: inducers of DNA re-replication in SW480 colon cancer cells; hit rate 1.8% among 340,000; Potency, µM (highest dose often 46.1 µM), hits mostly activators; SW480 DNA re-replication, Hoechst DNA content imaging, 48 h; AID 624297; further: nearly all actives have a fitted effect of over 55% in size
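250 cells/well; 23 nL cpd via pin tool; 48 hr, 37 C, 5% CO2; Hoechst 40 min; imager read of total nuclear intensity, ex 405/em 500-530 nm.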
hERG WT inh: inhibitors of human wildtype KCNH2 potassium channel. activity change, % at 1.84 µM. Q12809. AID 720551. hit rate 0.37% among 340,000. U2OS, BacMam KCNH2, thallium flux FluxOr; hits give low values;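 active means maximum activity change below -70%; inconclusive means maximum activity change between -70% and -50%; inactive means maximum activity change above -50%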
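U2OS cells transduced with wild-type KCNH2 virus are loaded with FluxOr dye for 45 min, and thallium flux is measured in kinetic reads before and after stimulation buffer. Rate constants are normalized to DMSO controls.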
MCF10A rerep: DNA re-replication induction in MCF 10a cells | MCF 10A DNA re-replication, Hoechst nuclear intensity, 48 h | Potency, µM (titrated, usually from 46.1 µM), hits mostly activators | hit rate 2.9% among 350,000 | AID 624296; further: nearly all actives have a fitted effect of over 50% in size
KB-3-1 tox: KB-3-1 parental cell cytotoxicity; AID 1347075; hit rate 1.4% among 400,000; Potency, µM (series often up to 46.1 µM), actives largely listed as cytotoxic; KB-3-1 viability, CellTiter-Glo ATP luminescence, 72 h; further: nearly all actives have a fitted effect of over 60% in size
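Luminescent ATP read-out (CellTiter-Glo) measures survival of drug-naive KB-3-1 cells after 72 h compound exposure at 37 °C. Titration series was screened from lowest to highest concentration, with DMSO vehicle plates as background controls.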
KB-V1 cytotox: KB-V1 MDR subline cytotoxicity. KB-V1 MDR cells viability, CellTiter-Glo, 72 h. Potency, µM (doses to about 46.1 µM), most hits filed as cytotoxic. hit rate 3.4% among 400,000; further: nearly all actives have a fitted effect of over 60% in size
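KB-V1 MDR subline cells in DMEM (phenol-red free, 10% FBS) exposed to compounds in qHTS concentration series for 72 h at 37 degrees C. Viability read by CellTiter-Glo luminescence; concentration-effect curves fitted after normalization and correction.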
KCNH2 3.1 block: blocks the human KCNH2 3.1 channel isoform; U2OS KCNH2 3.1, thallium flux FluxOr; hits give low values; activity change, % (tested at about 1.8 µM); hit rate 0.95% among 340,000; AID 720553;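 active means maximum activity change below -70%; inconclusive means maximum activity change from -70% to -50%; inactive means maximum activity change above -50%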;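 further: thallium influx rate constant from kinetic fluorescence after stimulation buffer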
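U2OS cells transduced with KCNH2 3.1 mutant virus (1.77 x 10^8 /mL, 4 h), plated overnight at 37 C, loaded 45 min with FluxOr dye plus Red40 quencher. Thallium flux rate constant from kinetic reads after stimulation buffer, normalised to controls.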
Of the large screens only hits and unclear results are named; the others gave an inactive call. Unless noted, the call rests on the fitted dose curve; in most records, active means well fitted curve in the direction sought with a large enough effect; inconclusive means small, poorly fitted or top-dose-only effect, or another doubt; inactive means no such curve, though single readings can be large; an effect the other way counts as inactive or inconclusive.

COCc1[nH]nc2c1C(c1ccnc3ccccc13)C(C#N)=C(N)O2 (stereo not drawn)	SW480 rerep 16µM, MCF10A rerep inconclusive
Cc1cccc(C2=NN(c3ccccc3)[C@@H](C(=O)N3CCOC3=O)[C@@H]2c2ccc([N+](=O)[O-])cc2)c1	none
O=C(CCl)N1CCN(S(=O)(=O)c2ccc3c(c2)CCC3)CC1	SW480 rerep inconclusive, MCF10A rerep inconclusive, KB-3-1 tox inconclusive, KB-V1 cytotox inconclusive
COc1ccc(-c2c3c(nc4sc(C(=O)Nc5cc(C)on5)c(N)c24)CCC3)cc1	SW480 rerep 18µM, MCF10A rerep 1.5µM
Cc1sc(NC(=O)c2cc(-c3ccc(Cl)cc3)nc3ccccc23)c(C(N)=O)c1C	SW480 rerep inconclusive, MCF10A rerep 18µM (no result: KCNH2 3.1 block)
CCOC(=O)c1ccc(NC(=O)c2cc3sccc3n2Cc2ccc(Cl)cc2)cc1	none (no result: SW480 rerep, hERG WT inh, MCF10A rerep, KCNH2 3.1 block)
COc1ccc(NC(=O)CSC2=Nc3ccccc3C3=NC(Cc4ccccc4)C(=O)N23)cc1 (stereo not drawn)	none (no result: SW480 rerep, hERG WT inh, MCF10A rerep, KCNH2 3.1 block)
COc1cc(Br)c(CC(=O)NNC(=O)c2ccc(F)cc2)cc1OC	none
COC(=O)c1c(NC(=O)Cc2cccs2)sc(C(=O)N2CCCCC2)c1C	KB-V1 cytotox 16µM
CCOc1ccc(-c2csc(NC(=O)CSC3=NC(=O)CN3C(C)=O)n2)c2ccccc12	MCF10A rerep inconclusive
Cc1cc(C)cc(N(CC(=O)NCC2CCCO2)C(=O)CN2C(=O)COc3ccccc32)c1 (stereo not drawn)	KB-V1 cytotox 13µM
O=C(COC(=O)c1ccccc1F)Nc1cccnc1Cl	none
O=C(NNc1ccc([N+](=O)[O-])cc1)c1ccccc1Cl	KB-V1 cytotox inconclusive
CC1(C)OC(=O)C(=Cc2ccc(-c3ccc(S(N)(=O)=O)cc3)o2)C(=O)O1	SW480 rerep inconclusive, MCF10A rerep 18µM
CC(C)CC[n+]1ccn(-c2nc3ccccc3nc2[N-]S(=O)(=O)c2ccc(Cl)cc2)c1	SW480 rerep inconclusive, MCF10A rerep 23µM
COc1cc(OC)cc(-c2cc3ccc(OC)cc3cn2)c1	SW480 rerep 15µM, KB-V1 cytotox inconclusive
Cc1ccc(CNC(=O)Cn2c([N+](=O)[O-])cnc2C)cc1	none
COC(=O)c1cc2c(ccn2-c2ccc(F)cc2)n1CC(C)C	SW480 rerep inconclusive, MCF10A rerep 23µM
CC1(C(=O)NS(=O)(=O)C2CC2)CCCN(C(=O)c2ccc(F)c(Cl)c2)C1 (stereo not drawn)	none (no result: SW480 rerep, hERG WT inh, MCF10A rerep, KCNH2 3.1 block)
Fc1cccc(Cl)c1CSc1ccc(-c2cccnc2)nn1	MCF10A rerep 23µM
CCCCOc1ccc(CN(CCO)CCO)cc1[N+](=O)[O-]	SW480 rerep inconclusive, MCF10A rerep inconclusive
CCc1cc(Cn2nc(-c3ccccc3)cc2C(=O)NCc2ccccc2OC)on1	SW480 rerep inconclusive
Cc1ccc2nc(NCCNC(=O)c3ccccc3)c(C#N)cc2c1	SW480 rerep inconclusive, MCF10A rerep inconclusive
COc1ccc(Cc2nnc(SC(C)C(=O)Nc3ccc(C(N)=O)cc3)o2)cc1 (stereo not drawn)	none
Clc1ccccc1CN1CCN(/N=C/C=C/c2ccco2)CC1	none
COc1ccc(NC(=O)CSc2nc(C3CC3)nc3ccccc23)cc1	SW480 rerep 13µM, MCF10A rerep inconclusive, KB-3-1 tox inconclusive, KB-V1 cytotox inconclusive
COc1ccc(Nc2nnc(-c3ccc(N4CCOCC4)c([N+](=O)[O-])c3)c3ccccc23)cc1	KB-V1 cytotox 16µM
Nc1[nH]c(C(=O)c2ccccc2)c(-c2ccc([N+](=O)[O-])cc2)c1C(=O)NCCc1c[nH]c2ccccc12	KB-3-1 tox inconclusive, KB-V1 cytotox 23µM (no result: SW480 rerep, hERG WT inh, MCF10A rerep, KCNH2 3.1 block)
Cc1ccc(-n2nnnc2SCc2nnc(-c3ccccc3Br)o2)c(C)c1	KB-V1 cytotox 10.3µM
Cc1nc2ccccc2c2c1C(=O)N(C1CCCCCCC1)C2=O	KB-V1 cytotox inconclusive
O=C(CNC(=S)N(CCCN1CCOCC1)Cc1cccs1)NCc1ccc(Cl)cc1	hERG WT inh -84, KCNH2 3.1 block -83
CCN(CC(=O)NCc1ccc(Cl)cc1)C(=O)COc1cccc(C(F)(F)F)c1	KB-V1 cytotox inconclusive
O=C(CN1CCCC1)N1c2ccccc2Sc2ccccc21	none
COc1cc(/C=c2\[nH]c(=O)/c(=C/c3cc(OC)c(OC)c(OC)c3)[nH]c2=O)cc(OC)c1OC	KB-3-1 tox inconclusive (no result: SW480 rerep, hERG WT inh, MCF10A rerep, KCNH2 3.1 block)
CCOc1ccc(CN(CCO)CCO)cc1[N+](=O)[O-]	SW480 rerep inconclusive, KCNH2 3.1 block -76
CCOC(=O)c1ccc(N2C(=O)c3[nH]nc(-c4ccccc4)c3C2c2ccc(CC)cc2)cc1 (stereo not drawn)	KB-3-1 tox inconclusive, KB-V1 cytotox 23µM (no result: SW480 rerep, hERG WT inh, MCF10A rerep, KCNH2 3.1 block)
Cc1ccc(-n2cc(CNCCCn3cccn3)c(-c3cccc(C)c3)n2)cc1	hERG WT inh inconclusive, MCF10A rerep inconclusive, KB-3-1 tox inconclusive, KB-V1 cytotox inconclusive, KCNH2 3.1 block -81.3
O=C(CNCc1ccccc1)Nc1ccc(Cl)cc1	SW480 rerep inconclusive, MCF10A rerep 18µM, KB-3-1 tox 10µM, KB-V1 cytotox inconclusive
COc1ccc(OC)c(NC(=O)N2CC3CCCN3c3ccccc32)c1 (stereo not drawn)	none (no result: SW480 rerep, hERG WT inh, MCF10A rerep, KCNH2 3.1 block)
COc1ccc(CC(=O)N2CCc3cc(OC)c(OC)cc3C2COc2ccc(F)cc2)cc1OC (stereo not drawn)	none (no result: SW480 rerep, hERG WT inh, MCF10A rerep, KCNH2 3.1 block)
C=CCn1c(=N)c(C(=O)NCCCOC)cc2c(=O)n3ccccc3nc21	SW480 rerep 1.3µM, MCF10A rerep 2.06µM
CC(=O)N1Cc2[nH]c3ccccc3c2CC1C(=O)O (stereo not drawn)	MCF10A rerep inconclusive, KCNH2 3.1 block -81
COc1cc(/C=N/NC(=O)c2cc(-c3cccs3)nc3ccccc23)ccc1O	MCF10A rerep inconclusive, KB-3-1 tox inconclusive, KB-V1 cytotox inconclusive
C[C@H](CO)N1C[C@H](C)[C@@H](CN(C)Cc2ccncc2)Oc2c(NC(=O)Cc3ccccc3)cccc2C1=O	SW480 rerep inconclusive, KB-3-1 tox 16µM, KCNH2 3.1 block inconclusive
Cc1ccc(CC(=O)NCCCn2ccnc2)cc1	none
CCC(C)NC(=O)c1ccc2c(c1)N=C(C)c1cc(C)ccc1S2 (stereo not drawn)	KB-3-1 tox 5.17µM (no result: SW480 rerep, hERG WT inh, MCF10A rerep, KCNH2 3.1 block)
CC(NC(=O)c1ccccc1NC(=O)CN1CCN(c2ccccc2O)CC1)c1ccccc1 (stereo not drawn)	KB-V1 cytotox inconclusive
Cc1cc(Cl)c(S(=O)(=O)N2CCCCCC2)cc1OCC(=O)NC1CCCCC1	none
N#Cc1cc(Nc2c(N)nc[nH]c2=O)c([N+](=O)[O-])cc1C#N	MCF10A rerep inconclusive
O=C1N/C(=N\N=C\c2cccs2)SC1Cc1cccc(Cl)c1Cl (stereo not drawn)	SW480 rerep 7.3µM, MCF10A rerep 1.5µM, KB-3-1 tox 5.2µM, KB-V1 cytotox inconclusive
